Vif-APOBEC3F blk: qHTS for Inhibitors of Vif-A3F Interactions: qHTS; HeLa A3F-eYFP + Vif (tagged APOBEC3F with the HIV-1 protein that degrades it), YFP fluorescence increase; Potency, µM (titrated, usually from 46.1 µM); 390,000 compounds, 0.2% hits; further: nearly all actives have a fitted effect of over 65% in size
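HeLa cells stably expressing Vif plus C-terminally eYFP-tagged A3F were seeded, incubated overnight at 37 deg C, dosed with compound, incubated overnight again at 37 deg C. Yellow fluorescence (Ex 488/Em 500-530) reported blocked Vif-mediated A3F-eYFP degradation.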
MCF10A rereplic: A quantitative high throughput screen for small molecules that induce DNA re-replication in MCF 10a normal breast cells; MCF 10A DNA re-replication, Hoechst nuclear intensity, 48 h; Potency, µM (top dose mostly 46.1 µM), hits mostly activators; 350,000 compounds, 2.9% hits; AID 624296, 2012; further: nearly all actives have a fitted effect of over 50% in size
SW480 rereplic: A quantitative high throughput screen for small molecules that induce DNA re-replication in SW480 colon adenocarcinoma cells; 340,000 compounds, 1.8% hits; Potency, µM (series often up to 46.1 µM), usual class: activators; SW480 DNA re-replication, Hoechst DNA content imaging, 48 h; AID 624297, 2012; further: nearly all actives have a fitted effect of over 55% in size
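Per well, 250 cells were exposed to pinned compound for 48 hr. Nuclear DNA was visualised with Hoechst (40 min, 37 C) and total object intensity recorded by fluorescence scanning.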
Giardia killer: Small Molecules that selectively kill Giardia lamblia: qHTS. Giardia lamblia trophozoite viability. activity change, % at 7.66 µM, hits read low. 340,000 compounds, 0.15% hits; in the data active means activity change below about -80%; inconclusive means between about -30% and that limit;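 further: parasites exposed to compound for two days anaerobically before the ATP read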
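Anaerobic 48 hrs incubation at 37 deg C of 100 trophozoites/well with test compounds; ATPLite 1-Step luminescence, 15-30 min RT, reports cellular ATP as viability.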
Vif-A3G inh: qHTS for Inhibitors of Vif-A3G Interactions: qHTS. DNA dC->dU-editing enzyme APOBEC-3G (Homo sapiens), Q9HC16. HeLa A3G-eYFP + Vif (tagged APOBEC3G with the HIV-1 protein that degrades it), YFP fluorescence, overnight. Potency, µM (top dose mostly 46.1 µM), hits mostly inhibitors. 410,000 compounds, 0.076% hits; further: nearly all actives have a fitted effect of over 60% in size
Target sequence (Q9HC16 whole entry, looked up): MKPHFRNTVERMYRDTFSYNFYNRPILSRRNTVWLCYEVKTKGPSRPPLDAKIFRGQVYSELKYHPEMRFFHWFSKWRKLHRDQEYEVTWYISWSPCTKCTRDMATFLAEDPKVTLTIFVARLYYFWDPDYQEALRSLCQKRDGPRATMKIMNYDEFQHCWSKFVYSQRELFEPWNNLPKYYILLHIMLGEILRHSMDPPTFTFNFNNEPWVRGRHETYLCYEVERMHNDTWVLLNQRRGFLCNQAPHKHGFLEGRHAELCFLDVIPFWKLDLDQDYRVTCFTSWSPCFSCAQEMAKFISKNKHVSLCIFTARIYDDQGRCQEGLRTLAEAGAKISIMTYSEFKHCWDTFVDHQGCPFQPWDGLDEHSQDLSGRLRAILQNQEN
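Read-out is eYFP fluorescence (Ex 488/Em 500-530) from Vif-expressing HeLa A3G-eYFP cells; more signal means A3G escaped Vif-mediated degradation. Cells plated overnight, compound pinned in, incubated overnight at 37 deg C.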
IL1B secr inh: qHTS for Inhibitors of Inflammasome Signaling: IL-1-beta AlphaLISA Primary Screen | THP-1 LPS/ATP IL-1B secretion, AlphaLISA, 16 h; stronger effect = lower value | activity change, % at 57.5 µM | 360,000 compounds, 4.7% hits | AID 743279, 2014; in the data active means activity change below about -50%; inconclusive means mostly about -30% to -49%
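THP-1 cells pretreated 1 hr with compounds (up to 57.5 uM final), then stimulated with LPS (250 ng/mL final) plus ATP (1.25 mM final); secreted IL-1B measured by AlphaLISA after 16 hr, decreased signal indicating inhibition.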
Hits are given with their value; i = inactive; ? = inconclusive; nt = no result given. Rows were chosen to be rich in hits. Some 6.9% of all compounds tested hit in one or more screens of this group. Unless noted, the call rests on the fitted dose curve; in most records, active means well fitted curve in the direction sought with a large enough effect; inconclusive means small, poorly fitted or top-dose-only effect, or another doubt; inactive means no such curve, though single readings can be large; an effect the other way counts as inactive or inconclusive.

SMILES	Vif-APOBEC3F blk	MCF10A rereplic	SW480 rereplic	Giardia killer	Vif-A3G inh	IL1B secr inh
O=C(c1cccn(Cc2ccc(Cl)c(Cl)c2)c1=O)N1CCOCC1	i	i	i	i	i	i
C=CC[C@@H](CC(=O)N(CCO)Cc1ccccc1)C(=O)N[C@H](COC(=O)[C@@H](CC=C)Cc1ccc(F)cc1)Cc1c[nH]c2ccccc12	i	?	i	i	i	i
COc1ccc(C2C(C(=O)Nc3ccccc3)=C(C)Nc3nc(-c4ccccc4Cl)nn32)cc1OC (centres undefined)	i	nt	nt	nt	i	nt
C=CCNCCOCCOc1ccc(Cl)cc1C(C)(C)C	i	?	i	i	i	-53.0
CCOC(=O)c1[nH]c(C)c(/C(O)=C2\C(=O)C(=O)N(CCCN3CCOCC3)C2c2cccs2)c1C (centres undefined)	i	9.2µM	13µM	i	?	i
CCOc1ccc(/C=N/n2c(C3CCCCC3)n[nH]c2=S)cc1	i	10µM	i	i	i	i
CCN(C(=O)Cn1c(=O)n(Cc2ccccc2)c(=O)c2c1c1cc(OC)ccc1n2C)c1ccccc1	i	nt	nt	nt	i	nt
COc1ccc2c(c1)O[C@H](c1ccc3c(c1)OCO3)[C@@H](OC(=O)N[C@H]1CCCc3ccccc31)C2=O	i	i	i	i	i	i
Cc1cc(S(=O)(=O)Nc2ccc3ccccc3c2)c(C)s1	i	6.5µM	?	i	i	i
CCC(Sc1nc2nccnc2c(=O)n1Cc1ccc(Cl)cc1)C(=O)NC1CCCCC1 (centres undefined)	i	nt	nt	nt	i	nt
CCOc1ccc(C(c2c(O)cc(C)n(Cc3ccco3)c2=O)N2CCN(C)CC2)cc1 (centres undefined)	i	nt	nt	nt	i	nt
COc1ccccc1N1CCN(C(=O)CCS(=O)(=O)c2cc(Br)cc3c2N(C(=O)C2CC2)CC3)CC1	i	nt	nt	nt	i	nt
N#Cc1c(-c2ccc(Cl)cc2)cc(-c2cccs2)nc1SCC(=O)O	i	23µM	i	i	i	i
O=C(CSc1nnc(-c2cccc(F)c2)o1)Nc1nncs1	i	i	i	i	i	i
COc1ccc(O)c(-c2nc(N)nc(N)n2)c1	i	7.3µM	?	i	i	-98
Cc1ccc(C(=O)Nc2nc(-c3ccccn3)cs2)cc1S(=O)(=O)N1CCOCC1	i	21µM	?	i	i	i
CCC1CC=CC2C1C(=O)N(Cc1ccccc1)C2c1ccc(OC)c(Cl)c1 (centres undefined)	nt	nt	nt	i	i	nt
CCc1ccc(NCc2cc3ccc(OC)cc3n(CC(=O)Nc3ccc(C)c(Cl)c3)c2=O)cc1	i	nt	nt	nt	i	nt
N#C/C(=C/c1cn(-c2ccccc2)nc1-c1cccc(OCc2ccccc2)c1)C(=O)NCCCn1ccnc1	i	13µM	?	i	i	-75.3
O=C(O)c1ccc(N/N=C/c2cc3cc4c(cc3nc2Cl)OCCO4)cc1	?	13µM	?	-88.4	?	i
COc1ccc(-c2cccc(C3C4C=CCCC4(C)C(=O)N3Cc3ccccc3)c2)cc1 (centres undefined)	nt	nt	nt	i	i	nt
CCOC(=O)C1=C(C)N=c2s/c(=C\c3ccc(OCC(=O)O)c(OC)c3)c(=O)n2C1c1ccc(OC)cc1 (centres undefined)	i	23.1µM	i	i	i	i
C=CC[C@H](CC(=O)N(CCO)Cc1ccccc1)C(=O)NC[C@H](OC(=O)[C@@H](CC=C)Cc1ccc(F)cc1)c1ccccc1	i	?	i	i	i	-72
NNC(=O)c1sc(-c2ccccc2)cc1N	?	20.6µM	i	i	i	-53.7
COc1ccc(-n2c(C)c([N+](=O)[O-])c3ccc(O)c(CN(C)C)c32)cc1	i	?	?	i	i	-59
C#CC(c1ccccc1)(c1ccccc1)n1ccnc1	i	nt	nt	nt	i	i
Cc1ccccc1C(=O)NC(=S)NCCN1CCOCC1	i	i	i	i	i	i
CCC(=O)Nc1ccc(O)cc1	nt	i	i	nt	nt	nt
COc1ccc(NC(=O)C2Cc3c(-c4ccccc4Oc4ccccc4)ccnc3O2)cc1 (centres undefined)	nt	nt	nt	nt	i	?
